Screening results as filed in PubChem BioAssay.
Rows were chosen to be rich in hits. Some 12% of all compounds tested hit in one or more screens of this group.
BAZ2B block: blocks human BAZ2B; Q9UIF8; AlphaScreen BAZ2B-H3K14Ac peptide displacement; Potency, µM (titrated, usually from 114 µM), for the others: at the top dose activity change, negative = inhibition, hits mostly inhibitors; 4.4% of 360,000 active; AID 504333; also: % is scaled to controls: 0 for no effect and ±100 for the full control effect; nearly all actives have a fitted effect of over 60% in size
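Compounds, titrated to a top concentration of 110 uM, were incubated 30 min at room temperature with preformed BAZ2B/acetyl-K14 H3 peptide complex (50 nM each). Proximity signal was measured by AlphaScreen after 20 min with beads.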
PLK1 PBD block: blocks phosphopeptide binding to human PLK1 polo-box domain | P53350 | Plk1 PBD binding of FITC phosphopeptide, fluorescence polarization | Potency, µM, for the others: max response, negative = inhibition, actives largely listed as inhibitors | 2.8% of 360,000 active; also: series mostly up to about 57 µM; % is scaled to controls: 0 for no effect and ±100 for the full control effect; nearly all actives have a fitted effect of over 65% in size
JMJD2A Tudor: inhibitors of human JMJD2A Tudor domain; AlphaScreen JMJD2A-Tudor / H3K4me3 peptide binding; Potency, µM (highest dose often 114 µM), for inactives: top-dose activity change, negative = inhibition, hits mostly inhibitors; 4.4% of 390,000 active; AID 504339; also: % is scaled to controls: 0 for no effect and ±100 for the full control effect; nearly all actives have a fitted effect of over 50% in size
Sfp PPTase inh: inhibitors of Bacillus subtilis Sfp phosphopantetheinyl transferase. AID 1490. Potency, µM, for the others: largest response in the series, negative = inhibition, hits mostly inhibitors. Q9F4F7. 3.5% of 310,000 active. Biochemical Sfp PPTase activity, qHTS;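 also: the enzyme is Sfp with the accession as filed and its product quenches rhodamine fluorescence; 0% = enzyme reaction without inhibitor and -100% = no enzyme wells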
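With Hepes-Na pH 7.6 buffer containing 10 mM MgCl2, Sfp (15 nM) modified BHQ-2-YbbR (12.5 uM) using rhodamine-CoA (5 uM). Two reads 30 minutes apart at 525/598 nm yielded each well's rate.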
G9a block: blocks human histone lysine methyltransferase G9a. Q96KQ7. G9a H3K9 monomethylation, AlphaScreen, 2 h. Potency, µM (doses to about 102 µM), for inactives: at the highest dose activity, negative = inhibition, usual class: inhibitors. 8.8% of 350,000 active; also: % is scaled to controls: 0 for no effect and ±100 for the full control effect; nearly all actives have a fitted effect of over 75% in size
Target sequence (Q96KQ7 913-1193 limits assumed): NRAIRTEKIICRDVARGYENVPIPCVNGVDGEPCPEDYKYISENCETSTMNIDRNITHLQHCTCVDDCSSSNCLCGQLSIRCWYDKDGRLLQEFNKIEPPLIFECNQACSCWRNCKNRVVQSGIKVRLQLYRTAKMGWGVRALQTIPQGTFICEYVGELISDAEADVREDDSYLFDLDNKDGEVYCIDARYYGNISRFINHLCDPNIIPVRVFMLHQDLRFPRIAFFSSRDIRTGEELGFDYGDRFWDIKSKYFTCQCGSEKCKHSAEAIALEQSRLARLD
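Quantitative HTS format: methyltransferase activity on a biotin-tagged H3K9 peptide is measured by AlphaScreen, using a rabbit anti-monomethyl-H3K9 antibody with streptavidin donor and anti-IgG acceptor beads. Final levels are 20 nM enzyme, 500 nM peptide, 20 uM SAM; 2 h RT.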
HP1b binding inh: inhibitors of HP1-beta chromodomain binding to methylated histone tails; AlphaScreen HP1-beta / biotin-H3K9me3 peptide binding; Potency, µM (doses to about 114 µM), for inactives: top-dose activity change, negative = inhibition, actives largely listed as inhibitors; 0.56% of 390,000 active; also: nearly all actives have a fitted effect of over 70% in size
Target sequence (P83916 whole entry, looked up): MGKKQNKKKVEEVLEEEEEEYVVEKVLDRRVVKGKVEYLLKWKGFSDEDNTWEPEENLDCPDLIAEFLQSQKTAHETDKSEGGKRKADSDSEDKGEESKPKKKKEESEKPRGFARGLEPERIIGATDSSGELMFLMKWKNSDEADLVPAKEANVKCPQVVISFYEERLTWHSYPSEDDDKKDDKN
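Compound inhibition of the preformed complex between 50 nM HP1-beta and 50 nM biotinylated H3K9me3 peptide was read by AlphaScreen. Buffer was PBS pH 7.4 with 0.01% Tween-20. Incubations ran 30 min at room temperature, with 10 ug/mL donor/acceptor beads.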
* = called active by the depositor; ? = inconclusive; . = no result given; ! = not active in a repeat; [ ] = remark or other dose. Calls follow the shape of the dose curve; as a rule, active = well fitted curve in the direction sought with a large enough effect; inconclusive = small, poorly fitted or top-dose-only effect, or another doubt; inactive = no such curve, though single readings can be large; an effect the other way counts as inactive or inconclusive. Potency is read from the fitted curve at half-maximal effect.

SMILES	BAZ2B block	PLK1 PBD block	JMJD2A Tudor	Sfp PPTase inh	G9a block	HP1b binding inh
COc1ccc(-c2nc3sc(CCNS(=O)(=O)c4ccccc4)c(C)n3n2)cc1	-2.9%	.	-7.8%	.	6.8%[59 µM]	-9.5%
COc1cccc(C2C(C(=O)c3ccco3)=C(O)C(=O)N2CCN(C)C)c1OC (stereo unspecified)	4.8%	-1.8%	-17.4%	7.5%	?	9.8%
O=S(=O)(Nc1ccc2c(c1)nc1n2CCN(Cc2ccccc2)C1)c1ccc(F)cc1	-31.6%	-16.9%	89.1µM*	15.8%	?	48.0%
O=C(Nc1ccc(S(=O)(=O)Nc2nccs2)cc1)c1nn(-c2ccc(F)cc2)ccc1=O	25.1µM*	?	56.2µM*	5.5%	?	-15.0%
COc1ccc2sc(N(CCCN(C)C)C(=O)c3ccc(C(=O)c4ccccc4)cc3)nc2c1	?	-12.9%	50.1µM*	.	44.7µM*	-30.9%
Clc1ccc(N/N=C/c2cccnc2)cc1	?	-0.9%	?	-6.5%	3.98µM*	3.4%
COc1ccc(Br)cc1CNC(=O)CN1C(=O)C(c2ccccc2)Oc2cccnc21 (stereo unspecified)	50.1µM*	-6.7%	-23.6%	5.6%	19.9%	50.2%
CCNC(=O)CSc1nc2ccccc2c(=O)n1OC	0.2%	-4.8%	8.1%	-2.5%	79.4µM*	19.2%
CCN=c1scc(-c2ccc(F)cc2)n1/N=C/c1ccccn1	.	-11.9%	?	?	15.8µM*	?
CN1CCN(C(=O)c2cc3c(ccc4ccccc43)oc2=O)CC1	-32.0%	-5.0%	-10.2%	-1.1%	50.1µM*	35.5%
O=c1c2sc3ccccc3c2n(Cc2ccc(F)cc2)c(=O)n1Cc1ccccc1	6.0%	.	-1.4%	.	-17.4%[59 µM]	35.8%
Cc1c(O)ccc2cc(S(=O)(=O)c3ccccc3)c(=O)oc12	9.1%	-29.7%	20.4%	-18.2%	28.8%	41.1%
CCn1c(=S)[nH]c2ccccc21	-22.5%	-16.1%	79.4µM*	-8.8%	2.82µM*	1.0%
O=C(Nc1ccc2c(c1)OCCO2)c1cc2sccc2n1Cc1ccccc1	?	-0.6%	-25.4%	-1.6%	25.0%[0.501 µM]	5.1%
Cc1ccc([C@@H]2C[C@H]3[C@@H](CN2S(=O)(=O)c2ccc(Cl)cc2)C(=O)C[C@@H](c2ccccc2)N3S(=O)(=O)c2ccc(C)cc2)cc1	.	-10.1%	.	.	.	.
Cc1cc(C)cc(C(=O)NC(CC(N)=O)c2ccc(N3CCC(Cc4ccccc4)CC3)c([N+](=O)[O-])c2)c1 (stereo unspecified)	?	0.1%	-20.3%	1.8%	50.1µM*	19.8%
CCOc1cc(/C=C2\C(=O)N(CCc3ccc(OC)c(OC)c3)C(C)=C2C(=O)OC)ccc1O	50.1µM*	-6.8%	39.8µM*	50.1µM*	?	?
Cc1cc2c(n1-c1ccc(C(=O)O)cc1)CCCCC2	12.6µM*	.	.	-13.0%	7.94µM*	.
CCOc1ccc(NC(=O)Cn2cnc3sc(C)c(S(=O)(=O)N4CCN(c5ccccc5OC)CC4)c3c2=O)cc1	0.4%	.	-19.1%	.	-23.4%[59 µM]	28.2%
CCC(=O)Nc1ccc(Cl)c(NC(=S)NC(=O)c2cc3ccccc3o2)c1	9.2%	-21.4%	-12.1%	-16.9%	12.1%[59 µM]	-0.8%
CCn1c(SCC(=O)NCC2CCCO2)nnc1-c1ccccc1OC (stereo unspecified)	-1.9%	0.1%	-5.5%	.	24.0%[12.7 µM]	38.7%
Cc1cc(C)c2ccc(=O)n(CC(=O)N/N=C/c3ccccc3Cl)c2n1	-21.4%	-3.2%	-9.2%	-5.2%	0.3%	23.7%
CCCS(=O)(=O)c1nc(S(=O)(=O)c2ccc(C)cc2)c(NCc2ccccc2)s1	-1.5%	.	-18.1%	.	-0.4%[59 µM]	28.8%
COc1ccc(/C(N)=N/OC(=O)c2ccco2)cc1	6.7%	-2.4%	20.6%	-0.1%	-1.9%	50.6%
COc1ccc(NC(=O)CSc2ncnc3sc(C)cc23)cc1	-12.6%	-6.0%	-18.9%	-6.1%	-3.5%	-15.4%
SMILES	BAZ2B block	PLK1 PBD block	JMJD2A Tudor	Sfp PPTase inh	G9a block	HP1b binding inh
CC(C)C(=O)OC1=CN(Cc2ccccc2)S(=O)(=O)c2ccccc21	21.8%	.	33.4%	.	7.8%[59 µM]	74.9%
Cc1cccc(C)c1NC(=S)Nc1c(C)n(C)n(-c2ccccc2)c1=O	-7.4%	-11.8%	-18.9%	7.1%	0.794µM*	33.6%
Cc1[nH]c2ccccc2c1C(c1ccncc1)N1CCN(c2ccccc2F)CC1 (stereo unspecified)	?	-24.2%	?	8.8%	11.2µM*	-22.5%
O=c1c2c([nH]c3ccc(Br)cc13)CCCC2	-4.9%	-2.5%	-12.1%	8.8%	?	21.2%
CCCN(CC(=O)Nc1ccccc1OC)C(=O)c1nc2nc(C)ccn2n1	.	-12.9%	-16.4%	.	.	29.8%
Cc1cc(C)c2nc(N3CCN(C(=O)c4ccco4)CC3)sc2c1	?	-3.3%	-19.9%	.	-5.1%[0.501 µM]	-3.2%
Cc1ccc(-c2nc3ccccc3[nH]2)cc1NC(=O)/C=C/c1ccco1	50.1µM*	-6.9%	?	50.1µM*	-6.2%[2.33 µM]	-21.1%
O=C(NNC(=S)NC(=O)c1ccccc1[N+](=O)[O-])c1ccc(Cl)cc1Cl	3.4%	-12.8%	-5.6%	23.8%	17.8µM*	5.1%
COc1nonc1NC(=O)CSc1nc2ccccc2[nH]1	0.0%	26.7µM*	-21.2%[11.4 µM]	-3.7%	?	2.6%
COCc1nnc(NC(=O)CCc2ccccc2)s1	-14.1%	-11.0%	-11.7%	3.5%	11.2µM*	62.8%
COc1ccc2[nH]c(C)c(C(=O)CN3CCc4cc(OC)c(OC)cc4C3)c2c1	3.9%	-17.8%	-30.1%	16.3%	50.1µM*	11.9%
CC(=O)OCc1cnc(C)c2oc(=O)c(C(=O)Nc3ccc(F)cc3C)cc12	-12.6%	.	-20.2%	.	8.2%[59 µM]	9.0%
O=C(O)c1cc(O)c2c(c1)C(=O)c1cccc(O)c1C2=O	50.1µM*	?	56.2µM*	56.2µM*!	39.8µM*	?
CC/C(=N\Nc1ccccc1[N+](=O)[O-])c1ccc(O)cc1	6.31µM*	-6.0%	14.1µM*	?	.	12.6µM*
Cc1oc(-c2ccc3c(c2)OCCO3)cc1C(=O)NCC(=O)O	7.0%	?	?	-20.0%	.	-9.0%
COc1ccc(CN(C)C(=O)C2CSC3(C)CCC(=O)N23)c(OC)c1 (stereo unspecified)	.	-3.9%	.	.	.	.
